# SW480 rerep: A quantitative high throughput screen for small molecules that induce DNA re-replication in SW480 colon adenocarcinoma cells | SW480 DNA re-replication, Hoechst DNA content imaging, 48 h | Potency, µM (series often up to 46.1 µM), for inactives: at the top dose re-replication activation, actives largely listed as activators | actives 1.8% (n = 340,000); also: potency is read from the fitted curve at half-maximal effect; % of control where 0% means no effect; nearly all actives have a fitted effect of over 55% in size
#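 Image-based read-out: total Hoechst fluorescence of nuclei (405 nm excitation, 500-530 nm emission), with hits raising the fraction of high-intensity nuclei. SW480 colon cells incubated 48 hr with compounds at 37 C.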
# ATXN2 expr inh: Primary qHTS for Inhibitors of ATXN expression; HEK-293 ATXN2-luciferase reporter, luminescence, 24 h; AID 1745845, 2022; actives 0.72% (n = 360,000); Potency, µM (top dose mostly 57 µM), for the others: at the top dose activity change, negative = inhibition, most hits filed as inhibitors; also: potency is read from the fitted curve at half-maximal effect; % is scaled to controls: 0 for no effect and ±100 for the full control effect; nearly all actives have a fitted effect of over 55% in size
#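 ATXN2-luciferase reporter cells (luciferase flanked by upstream and downstream ATXN2 gene portions) were treated 24 h at 37 °C with compounds at up to 57 uM. SteadyGlo luminescence gave expression; GF-AFC fluorescence gave viability.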
# PINK1 modulator: A Quantitative High throughput Screen to Identify Chemical Modulators of PINK1 Expression; PINK1 immunofluorescence, high-content cytometry, 24 h; Potency, µM (highest dose often 76.6 µM), inactives show at the top dose activation (PINK1 increase), usual class: activators; actives 0.2% (n = 410,000); AID 624263, 2012; active = well fitted activation curve with a large enough effect; inconclusive = small, poorly fitted or top-dose-only effect; cell line not stated here; also: potency is read from the fitted curve at half-maximal effect; % of control where 0% means no effect; nearly all actives have a fitted effect of over 65% in size
#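 Readout is PINK1 immunofluorescence, quantified alongside mitochondrial, cell and nuclear markers by laser-scanning microplate cytometry. Cells from a stable line were exposed to compound titrations (5 concentrations) for 24 hours, with CCCP controls.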
# IL1B secr inh: qHTS for Inhibitors of Inflammasome Signaling: IL-1-beta AlphaLISA Primary Screen. THP-1 LPS/ATP IL-1B secretion, AlphaLISA, 16 h; hits give low values. activity change, % at 57.5 µM. actives 4.7% (n = 360,000). AID 743279, 2014; in the data active = activity change below about -50%; inconclusive = mostly about -30% to -49%; also: % is scaled to controls: 0 for no effect and ±100 for the full control effect
#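 Secreted IL-1B measured by AlphaLISA bead assay after 16 h compound exposure of THP-1 cells; compounds (final up to 57.5 uM) added 1 h before LPS (250 ng/mL) and ATP (1.25 mM) stimulation; lower signal means less secretion.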
# ATXN viability: Viability Counterscreen for Primary qHTS for Inhibitors of ATXN expression. S2 cells (HEK-293 line with an ATXN2-luciferase reporter) viability, CellTiter-Fluor protease fluorescence, 24 h. Potency, µM (highest dose often 56.7 µM), most hits filed as cytotoxic. actives 0.49% (n = 400,000). AID 651635, 2014; also: potency is read from the fitted curve at half-maximal effect; nearly all actives have a fitted effect of over 40% in size
# MCF10A rereplic: A quantitative high throughput screen for small molecules that induce DNA re-replication in MCF 10a normal breast cells | MCF 10A DNA re-replication, Hoechst nuclear intensity, 48 h | Potency, µM (highest dose often 46.1 µM), without a hit: at the highest dose activity, positive = re-replication, hits mostly activators | actives 2.9% (n = 350,000) | AID 624296, 2012; also: potency is read from the fitted curve at half-maximal effect; % of control where 0% means no effect; nearly all actives have a fitted effect of over 50% in size
# Starred values were filed as active, the others as inactive; i = inactive; ? = inconclusive; . = no result shown; [ ] = remark or other dose. Only some compounds are listed: those with a hit (about 7.1% of all), similar ones and a draw of the others. Unless noted, calls follow the shape of the dose curve; as a rule, active = well fitted curve in the direction sought with a large enough effect; inconclusive = small, poorly fitted or top-dose-only effect, or another doubt; inactive = no such curve, though single readings can be large; an effect the other way counts as inactive or inconclusive.
SMILES,SW480 rerep,ATXN2 expr inh,PINK1 modulator,IL1B secr inh,ATXN viability,MCF10A rereplic
CCC1=Nc2cc(C(=O)NCc3ccco3)ccc2Sc2ccc(C)cc21,1.03µM*,-5.0%,-2.4%,2.7,i,1.46µM*
O=c1c2c3c(sc2nc(NCCO)n1CCc1ccccc1)CCCCC3,?,3.3%,4.4%,-12.4,i,4.61µM*
COc1nc(N/N=C/c2ccc(-c3ccccc3[N+](=O)[O-])o2)nc(N2CCOCC2)n1,?,10.4%,-0.1%,0.0,i,10.3µM*
CCCCOc1ccccc1NC(=O)CC1Sc2ccccc2NC1=O (stereo unspecified),.,-3.2%,-4.0%,.,i,.
COc1ccccc1CC(Cc1nc2ccccc2[nH]1)c1nc2ccccc2[nH]1 (stereo unspecified),13.8%,-20.7%,-1.5%,-25.9,?,?
C=CCn1c(SCc2c(C)noc2C)nc2sc3c(c2c1=O)CCCCC3,13.4%,-9.8%,4.6%,-8.4,i,?
COC(=O)CCCn1c(-c2ccc(C)cc2)c(C)n2c3c(=O)n(C)c(=O)n(C)c3nc12,.,5.0%,0.1%,.,i,.
COCCn1c(=N)c(S(=O)(=O)c2ccc(Br)cc2)cc2c(=O)n3ccccc3nc21,-7.8%,.,0.3%,3.1,i,-10.6%
Cc1ccc(CNC(=O)c2ccc3c(c2)NC(=O)C(CS(=O)(=O)Cc2ccc(F)cc2)N3)cc1 (stereo unspecified),.,.,-1.2%,.,.,.
CCOc1cc(CN2CCN(c3cccc(C(F)(F)F)c3)CC2)ccc1OC,-2.6%,-14.4%,.,-56.3*,i,-3.3%
CC(=O)c1c(C)[nH]c(C(=O)N2CCCC(C)C2)c1C (stereo unspecified),2.31µM*,4.0%,2.4%,0.0,i,9.2%
O=C(c1ccc(Cl)c(S(=O)(=O)N2CCOCC2)c1)N1CCc2ccccc2C1,0.9%,-11.1%,1.2%,-63.7*,i,9.8%
COc1ccc(CCNc2c3ccccc3nc3ccccc23)cc1OC,0.92µM*,?,6.5%,-93.9*,?,6.51µM*
COc1cccc(-n2cnc3scc(-c4cccs4)c3c2=O)c1,-2.6%,0.2%,1.6%,-64.4*,i,8.4%
CC(C)C1OC(c2cccc(NC(=O)c3cccs3)c2)OCC1(C)C (stereo unspecified),0.9%,-35.3%,29.5%,-74.5*,i,?
COc1ccc(Nc2nc(-c3ccncc3)nc3ccccc23)cc1,18.4µM*,-20.4%,5.1%,-6.6,i,?
Cc1nnc(NC(=O)c2nc(S(=O)(=O)Cc3ccccc3)ncc2Cl)s1,1.4%,?,-2.0%,-102.9*,31.6µM*,?
Cc1cccc(OC(=O)CSc2nnc(-c3ccc4c(c3)OCO4)o2)c1C,.,.,0.9%,.,.,.
C=CCn1c(N)c(C(=O)Nc2ccccc2)c2nc3ccccc3nc21,22.5%[9.22 µM],-13.5%,8.8%,-61.9*,i,5.62µM*
COc1ccc2c(CNCCc3ccco3)c(C(=O)O)n(Cc3ccc(F)cc3)c2c1,.,16.1%,-1.4%,.,?,.
CCOC(=O)c1sc(NC(=O)c2cccc(S(=O)(=O)N3CCN(C)CC3)c2)cc1C,-1.0%,-30.4%,1.8%,7.7,i,-2.1%
CCNC(=O)c1c(NC(=O)c2nc(SC)ncc2Cl)sc2c1CCCC2,.,.,1.3%,.,.,.
CCN1Cc2c(/C=C/c3ccccc3)nc3ccc(OC)cc3c2N(c2cccc(Cl)c2)C1,27.6%,.,2.2%,-84.4*,i,25.9µM*

# Screening results (PubChem BioAssay)
